Hit rate of the full screen: of about 13,000 compounds, about 3,200 (25%) showed an effect of 50% or more. Some of the results follow.

This assay has as its system P. falciparum stage V gametocytes. Details: BacTiter-Glo ATP luminescence viability of purified stage V gametocytes in 384-well plates, per cent inhibition versus DMSO. Particulars: 48 h, 5 µM; inhibitor.
By % Inhibition is commonly meant the relative decrease from the control value, in per cent. For the compound `CCC(C)NC(=O)CN1CN(c2ccccc2)C2(CCN(C(=O)c3ccc(-c4ccccc4)cc3)CC2)C1=O` (centres unmarked) [TCMDC-125175], the “% Inhibition” value is recorded as -41.83%. As for `N[C@@H](CCN1CCC(c2cccc(O)c2)CC1)Cc1ccc(F)c(F)c1` [TCMDC-132126], the figure is -7.47%; as for `COc1c(C2CCN(CCCCNC(=O)C=Cc3cc4cc(Cl)ccc4o3)CC2)ccc2c1CCCC2` [TCMDC-135062], -50.69%; as for `COc1cc(Nc2nccc(N3CCC(NC(=O)c4cccc(C#N)c4)C3)n2)cc(OC)c1OC` (centres unmarked) [TCMDC-133620], 1.02%. As to `CC(Cc1ccc(OCCOc2ccccc2)cc1)NCC(O)c1cccc(C(F)(F)F)c1` (stereo not drawn) [TCMDC-131510], the “% Inhibition” value is 16.36%. As for `CCc1c[nH]c2c(N3CCCS3(=O)=O)cc(C(=O)N[C@@H](Cc3ccccc3)[C@H](O)CNC(C)(C)c3cccc(C(F)(F)F)c3)cc12` [TCMDC-135172], the figure is 20.21%; as for `O=C(Nc1nc2cc(S(=O)(=O)NCc3ccc(Cl)c(Cl)c3)ccc2n1CCCn1ccnc1)c1ccc(Cl)cc1` [TCMDC-141625], -7.697%; as for `CCCCCN1CCC(NC(=O)c2ccc(C(=O)Nc3ccc(C(C)C)cc3)cc2)CC1` [TCMDC-136751], 8.673%. As for `CN1CCC(N2CCN(Cc3cccc(-c4cccc(-c5nc6ccccc6[nH]5)c4)c3)CC2)CC1` [TCMDC-133878], the figure is 70.79%; as for `O=C(NC1CCCCN(Cc2ccccc2O)C1)c1ccc(-c2ccccc2)cc1` (stereo not drawn) [TCMDC-141746], 61.29%; as for `CCOc1ccc2nc(C)cc(NN=Cc3cccc(F)c3)c2c1` [TCMDC-142093], 73.55%. As for `Nc1nc(N)c2c(ccc3c2ccn3Cc2ccc(OCc3ccccc3)cc2)n1` [TCMDC-137336], the figure is 29.32%. In the case of `O=C(Nc1ccc(O)c(-c2nc3ccccc3[nH]2)c1)c1ccc([N+](=O)[O-])cc1` [TCMDC-124222], the “% Inhibition” value is -7.746%. For `Cc1[nH]c2cc(Cl)ccc2c1C1=CCN(CCCCC2(C)C(=O)Nc3ccccc32)CC1` (centres unmarked) [TCMDC-140945] the value was -53%. For `O=c1cc(NCCCNCc2cc(Br)cs2)[nH]c2ccccc12` [TCMDC-139310], the “% Inhibition” value was -17.04%. As for `O=C(/C=C/c1ccc(Cl)c(Cl)c1)NCCCCCCN1CCCN(C(=O)Nc2cccc(Cl)c2)CC1` [TCMDC-135939], the figure is -30.78%.

With `CCN(CC)S(=O)(=O)c1ccc(Cl)c(C(=O)Nc2ccc3nc(C)sc3c2)c1` [TCMDC-124376], the “% Inhibition” value came out at 33.54%. As for `CC(C)(CNC(=O)[C@@H]1CCCCN1)c1nc(-c2ccc(Cl)c(O)c2)c(-c2ccncc2)[nH]1` [TCMDC-141079], the figure is -69.36%; as for `CCCCCCCNc1cc(C)nc2ccc(OC)cc12.Cl` [TCMDC-137622], 19.17%; as for `Oc1c(C=Nn2cnnc2)sc2ccccc12` [TCMDC-125759], -2.761%.

Source of the values: paper PMC4552634, “A New Set of Chemical Starting Points with Plasmodium falciparum Transmission-Blocking Potential for Antimalarial Drug Discovery” (PLoS ONE, 2015).
